Screening data deposited in PubChem by several laboratories.
tim23-1 inh – growth inhibitors of tim23-1 mutant yeast, primary screen, luminescence, uHTS | actives 1.3% (n = 330,000) | inhibition, % at 20 µM | S. cerevisiae tim23-1 growth, BacTiter-Glo luminescence, 24 h;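 active = growth inhibition of the mutant yeast at or above 50%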;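 note: temperature-sensitive mutant grown at 25 °C; plate controls were DMSO-treated mutant yeast for no effect and medium wells lacking yeast for full effect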
PfHsp90 yeast 2 – growth inhibition of PfHsp90-expressing yeast, primary screen, antimalarial PfHsp90 inhibitor project, S. cerevisiae, BacTiter-Glo luminescence, single point, set 2 | BacTiter-Glo ATP, 48 h; yeast lacking PDR1 and PDR3 efflux regulators | inhibition, % at 9.4 µM | actives 0.32% (n = 310,000) | AID 504621, 2011;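 active = every replicate shows inhibition above about 80%, whatever the replicate mean, limit read from the data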;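 note: 0% = DMSO neutral controls and 100% = 20 µM radicicol positive controls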
tim10-1 inh – growth inhibitors of tim10-1 mutant yeast, primary screen, luminescence, uHTS | S. cerevisiae tim10-1 ts strain growth, BacTiter-Glo, 24 h | inhibition, % at 20 µM | actives 2.2% (n = 330,000);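 active = inhibition of at least 40%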;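 note: mutant grown at 25 °C; 0% = DMSO wells with yeast and 100% = wells holding no yeast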
TIM10 inh – growth inhibitors of isogenic TIM10 control yeast, primary screen, counter-screen for tim10-1 yeast inhibitor project, luminescence, uHTS. S. cerevisiae TIM10 strain growth, BacTiter-Glo luminescence, 24 h. inhibition, % at 10 µM. actives 1.4% (n = 330,000). AID 463195, 2010;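 active = inhibition of 40% or more at the single tested concentration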;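 note: wild-type TIM10 isogenic control strain grown at permissive 25 °C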
SKKanGAS inh – S. pyogenes SKKanGAS growth inhibitors in kanamycin, primary screen, streptokinase expression inhibitor project, SKKanGAS strain, BacTiter-Glo luminescence. 6 h. inhibition, % at 7.5 µM. actives 1.3% (n = 300,000). AID 1662, 2009;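 active = mean replicate score, as percent of positive control median, at least 50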;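 note: strain carries kanamycin resistance gene driven by streptokinase promoter and grows in 40 µg/ml kanamycin; loss of luminescence reflects streptokinase promoter inhibition or plain growth inhibition; 0% = median of DMSO wells and 100% = positive control at its reference dose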
tim10-1 confirm – growth inhibitors of tim10-1 mutant yeast, confirmation, single concentration, luminescence, S. cerevisiae | shares compounds with tim10-1 inh | S. cerevisiae tim10-1 ts strain growth, BacTiter-Glo, 24 h | inhibition, % at 20 µM | actives 56% (n = 7,400);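 active = inhibition of yeast growth at or above a set limit in either of two repeat tests at 20 µM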;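 note: tim10-1 mutant grown at permissive 25 °C to find synthetic lethal compounds; 0% = DMSO yeast wells and 100% = medium wells without yeast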
Numbers without * were called inactive; / = no result given. An excerpt weighted towards active compounds, which were near 4.4% of everything screened.

SMILES	tim23-1 inh	PfHsp90 yeast 2	tim10-1 inh	TIM10 inh	SKKanGAS inh	tim10-1 confirm
CCOC(=O)c1ccc(N2C(=O)CC(N3CCC(Nc4ccc(F)cc4)CC3)C2=O)cc1 (stereo not drawn)	15	128*	57*	35	-5	50*
CC(=O)N1N=C(c2cccc([N+](=O)[O-])c2)OC1c1cccc(Br)c1 (stereo not drawn)	47	4	45*	22	8	29
COc1ccccc1NC(=O)c1cc(S(=O)(=O)N2CCCCCC2)ccc1F	15	-11	12	9	-5	/
CCOc1ccc2nc(SC3CC(=O)N(c4cccc(OC)c4)C3=O)sc2c1 (stereo not drawn)	42	6	42*	28	-6	37*
CCn1nc(C)c(NC(=O)c2cnn3c(C(F)F)cc(-c4ccccc4)nc23)c1C	19	-31	42*	19	-13	16
N#CC(CC(=O)c1ccc(F)cc1)c1ccc2c(c1)OCO2 (stereo not drawn)	39	-7	41*	18	1	31*
CCOC(=O)n1c(=O)n(Cc2ccccc2Cl)c2ccccc21	48	-16	43*	20	2	33*
CC1CC(C)CN(S(=O)(=O)c2ccc3c(c2)CC(C)N3C(=O)C2CCC2)C1 (stereo not drawn)	46	6	43*	21	5	12
O=c1[nH]c2cc3ccccc3cc2nc1C(F)(F)F	6	15	42*	17	10	-9
O=S(=O)(Nc1nc2ccccc2nc1Cl)c1ccccc1	13	-5	18	18	2	/
COc1cc2ccccc2cc1C(=O)OCC(=O)N(CC(C)C)c1c(N)n(Cc2ccccc2)c(=O)[nH]c1=O	5	7	-6	6	-15	/
CC(CC(=O)Nc1ccc(Cl)c(S(=O)(=O)N2CCOCC2)c1)c1ccccc1 (stereo not drawn)	16	/	18	1	/	/
Cc1ccc(C)c(-c2cc(C(=O)NNC(=S)NCC(C)C)c3ccccc3n2)c1	26	-69	47*	18	22	31
C=CC[C@@H](CC(=O)N[C@@H](CO)Cc1ccccc1)C(=O)N[C@H](C)COC(=O)[C@@H](CC=C)Cc1ccc(F)cc1	5	-5	4	5	/	/
COC(=O)c1ccccc1-c1c2ccc(=N)cc-2oc2cc(N)ccc12	8	5	14	14	/	/
CC(C)COc1ccc(C(=O)CCN2CCCCC2)cc1	18	7	54*	-10	-5	-8
CCCCN(C(=O)C1=COCCO1)c1c(N)n(Cc2ccccc2)c(=O)[nH]c1=O	23	0	43*	-1	1	5
COc1cc2c(cc1OC)CN(CCC(=O)c1ccc(Br)cc1)CC2	21	/	50*	4	4	33*
CN1CCCC(CC2Oc3ccccc3Sc3ccccc32)C1 (stereo not drawn)	4	21	40*	19	-5	20
COc1ccccc1-n1c(C)cc(/C=C2/C(=N)N3C(=NC2=O)SN=C3S(C)(=O)=O)c1C	11	-2	16	8	36	/
CC1CCCCN1C(=O)c1cccc(NC2=C(Cl)C(=O)N(Cc3ccccc3)C2=O)c1 (stereo not drawn)	49	/	51*	35	/	35*
N#Cc1ccc(OCC(=O)NNC(=S)NC(=O)C2CC2)cc1	9	-21	8	-1	/	/
O=C(Nc1ccc(Br)cn1)c1ccc(COc2c(F)c(F)cc(F)c2F)o1	11	-12	1	-5	/	/
Cc1ccc(S(=O)(=O)N2[C@@H](c3ccc(C(C)C)cc3)C(C(=O)O)=C[C@H]2C(C)(C)C)cc1	19	-12	16	10	/	/
Clc1ccc2c(N/N=C/c3ccccc3Br)ccnc2c1	17	7	-1	29	3	/
CSC1=NC(C)(C)C=C(/C=C/c2ccc(Cl)cc2)N1	30	7	43*	18	3	28
Cc1cc(N2CCOCC2)n2nc(C)c(-c3ccccc3)c2n1	38	-117	29	6	/	/
CCCCN1CC(COCc2ccccc2)Oc2ccccc2S1(=O)=O (stereo not drawn)	42	2	23	-2	/	/
